D1 antag: human D1 dopamine receptor antagonism. P21728. hit rate 3.2% among 360,000. HEK293 TREx D1 cells, calcium flux, dopamine EC80; active compounds read low. activity change, negative = inhibition, % at 10 µM; in the data active means activity change below about -30%; further: on the % scale 0 is the no-effect control and ±100 the full control effect
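Tetracycline-induced HEK293 Trex D1 cells, force-coupled to calcium, dye-loaded; compounds added and read 180 s, then EC80 dopamine added and calcium flux tracked kinetically another 180 s.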
D1 ag: agonists of human D1 dopamine receptor; hit rate 1% among 360,000; activation, % at 2 µM; HEK293 T-REx D1 cells, calcium flux, agonist mode; P21728; further: 0% is about no effect
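Inducible HEK293 T-REx D1 cells, force-coupled to calcium signalling, were plated at 4000 cells/well with tetracycline and held overnight at 30 C. After no-wash calcium dye loading, compound-evoked calcium rise over 180 s flagged agonists.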
TRHR PAM: allosteric enhancers of human TRH receptor; P34981; TRHR cells, fluo-8 calcium fluorescence, EC20 TRH enhancement; enhancement, % at 2 µM; hit rate 0.66% among 360,000; AID 493056; in the data active means enhancement above about 30%; further: 0% is about no effect
Target sequence (P34981 whole entry, looked up): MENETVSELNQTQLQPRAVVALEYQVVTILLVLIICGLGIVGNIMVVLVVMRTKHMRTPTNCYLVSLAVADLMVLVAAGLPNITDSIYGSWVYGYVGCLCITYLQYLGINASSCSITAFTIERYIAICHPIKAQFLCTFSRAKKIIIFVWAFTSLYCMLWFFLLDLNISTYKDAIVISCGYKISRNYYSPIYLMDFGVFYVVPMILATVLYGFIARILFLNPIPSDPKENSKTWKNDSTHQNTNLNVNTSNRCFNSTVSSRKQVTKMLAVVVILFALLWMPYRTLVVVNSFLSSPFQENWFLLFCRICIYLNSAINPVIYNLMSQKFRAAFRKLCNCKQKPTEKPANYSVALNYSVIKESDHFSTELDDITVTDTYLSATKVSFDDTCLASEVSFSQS
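Enhancer read-out: after compound pinning and an initial kinetic agonist-mode read, an EC20 of TRH (10 nM final) was injected and fluo-8 calcium signal (Ex 480/Em 530) followed at 1 s/cycle for 100 cycles in TRHR-expressing cells.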
D1 PAM: enhances dopamine response at the human D1 receptor | HEK293 TREx D1 cells, calcium flux, dopamine EC20 potentiation | hit rate 0.036% among 360,000 | potentiation, % at 10 µM | P21728; in the data active means potentiation above about 30%; further: 0% is about no effect
TRHR agonist: TRH receptor (human) agonism | hit rate 0.18% among 360,000 | activation, % at 2 µM | TRHR cells, calcium flux fluo-8, FDSS agonist mode; further: 0% is about no effect
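Steps: seed TRHR cells overnight; add fluo-8 no-wash Ca dye, RT 30 min–1.5 h; record 10 s baseline; pin-transfer compounds; monitor fluorescence 1 cycle/s for the agonist window. Calcium increases flag candidate agonists.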
The depositor's hits bear a star; · = no result shown. Hits are enriched below; roughly 4.7% of the tested compounds scored in any of these assays. Unless noted, no stated cut-off is given here; in the data, active means activation above about 30%; inactive means the rest.

SMILES	D1 antag	D1 ag	TRHR PAM	D1 PAM	TRHR agonist
O=C(Cc1ccccc1)Nc1ccc(SC(F)F)cc1	-40*	4	6	-5	0
COC(=O)CN1C(=S)N(c2ccc(Cl)cc2)C(=O)C1CC(=O)Nc1ccccc1 (configuration not stated)	-32*	3	23	-4	0
CCN1C(C(=O)c2ccccc2)=C(OC(=O)COc2ccccc2)c2ccccc2S1(=O)=O	4	0	-4	1	-1
CC1CN(C(=O)Nc2ccc3snnc3c2)c2ccccc21 (configuration not stated)	-63*	4	-1	-7	1
O=C(NCc1cccs1)C1CCC(CNS(=O)(=O)c2cccc3nsnc23)CC1 (configuration not stated)	-2	5	10	-4	0
COCc1ccc(C(=O)NC2CC(C)(C)Cc3c2cnn3-c2ccc(OC)cc2)o1 (configuration not stated)	12	-1	-2	6	0
O=C(CSc1nc2ccccc2nc1Cc1ccc(Cl)cc1)N1CCCc2ccccc21	5	3	4	1	1
CC(=O)Nc1ccc(S(=O)(=O)NC2CC(=O)N(c3ccc4c(c3)OCCO4)C2)cc1 (configuration not stated)	-6	0	40*	-2	0
COc1ccc(-c2noc(CN(C)Cc3ccccc3)n2)c(OC)c1OC	-8	5	-2	-3	-1
COc1ccccc1NS(=O)(=O)c1ccc(NC(=O)c2ccncc2)cc1	-23	14	38*	-5	1
O=C(COc1ccccc1F)NNC(=O)Cc1ccc(S(=O)(=O)N2CCOCC2)s1	-26	1	5	-3	0
Cc1ccsc1CCN1C(=O)N(c2ccccc2)C(=O)C1CC(=O)Nc1ccc(Cl)cc1 (configuration not stated)	-36*	9	0	-5	3
CCOCCc1nn2c(=O)cc(COC(=O)c3ccccc3OC)nc2s1	-32*	0	1	-9	0
Cc1cccn2c(=O)c(/C=C(\C#N)c3nc4ccccc4n3C)c(Oc3ccc(Cl)cc3)nc12	-6	1	3	-3	0
O=C(COC(=O)c1cccc2c1C(=O)c1ccccc1C2=O)NC1CCCCC1	-78*	7	4	3	0
O=C1C(=O)N(C2CCN(S(=O)(=O)c3ccc(F)cc3)CC2)CCN1Cc1ccccc1	24	3	-2	0	0
O=C(NCc1ccco1)c1ccc2ccccc2c1	-9	1	3	1	-1
O=C(NCc1cccnc1)c1ccc(CS(=O)(=O)Cc2ccc(Cl)cc2)o1	-4	3	0	0	0
Cn1c(=O)[nH]c(=O)c2c1nc(CN1CCN(c3cccc(Cl)c3)CC1)n2CCCc1ccccc1	-31*	2	-15	-8	-1
C=CCOc1ccc(/C=N/N2C(=O)C(CC(=O)Nc3ccc(F)cc3F)SC2=NC)cc1 (configuration not stated)	-49*	14	1	-6	3
COc1ccc(NC(=O)Cn2c(=O)oc3cc(S(=O)(=O)N4CCCC4)ccc32)cc1	-3	1	-2	-3	1
Cc1cc(C)nc(/N=C(\N)Nc2ccc(-c3ccccc3)cc2)n1	0	34*	-9	-2	5
N/C(CC(=O)NC1CCCCC1)=N\OCC(=O)Nc1ccc(Cl)c(Cl)c1	-94*	5	3	-1	1
Cc1ccc2ncc3c(-c4ccc(F)cc4)nn(CC(=O)Nc4ccccc4C)c3c2c1	-13	7	0	-5	1
COc1ccc(C)cc1NC(=O)c1nnn(-c2c(C)cccc2C)c1C	6	-1	1	-2	0
SMILES	D1 antag	D1 ag	TRHR PAM	D1 PAM	TRHR agonist
CCCOc1ccc(Oc2ccc(S(=O)(=O)N3CCN(C)CC3)cn2)cc1	-37*	5	-6	-3	0
Cc1cccn2c(=O)c3cc(C(=O)N(Cc4ccccc4)C(C)C)sc3nc12	-7	-2	-12	2	0
CC(C(=O)Nc1ccc([N+](=O)[O-])cc1)N1CCN(C/C=C/c2ccccc2)CC1 (configuration not stated)	-45*	26	1	-14	2
O=C(Cn1cncn1)NCc1ccccc1Br	-8	2	-1	-4	1
COc1cccc(-n2c(SCC(=O)Nc3cc(C)ccc3C)nc3c(oc4ccccc43)c2=O)c1	14	4	-3	-6	1
Cc1cccc(C)c1-n1ncc(C(=O)N2CCN(c3ncccn3)CC2)c1C1CCN(C(=O)OC(C)(C)C)CC1	25	1	7	0	0
COc1ccccc1C(C(=O)NC1CCCC1)N(C(=O)c1csnn1)C1CC1 (configuration not stated)	-13	1	12	·	-1
COc1ccccc1NC(=O)C1=C(C)Nc2nc3ccccc3n2C1c1ccccc1Cl (configuration not stated)	4	4	16	4	-1
O=C(Nc1ccncc1)Nc1ccccn1	6	4	-1	6	0
COc1ccccc1NC(=O)C(OC(=O)CNC(=O)c1ccccc1)c1ccccc1 (configuration not stated)	21	0	-5	-5	-2
Cc1ccc(C)c(OCC(=O)Nc2ccc3c(c2)OCO3)c1	1	7	11	-6	0
O=C(Nc1cccc(-n2cnnn2)c1)c1ccc(C(F)(F)F)cc1	-32*	4	8	-4	1
CC(=O)c1c(O)cc(O)cc1CC(=O)O	-58*	1	5	-4	0
CSc1cccc(NC(N)=O)c1	-19	2	-6	-8	1
CCOC(=O)c1c(S(=O)(=O)N2CCC(C(=O)NCc3ccccc3Cl)CC2)c(C)n(C)c1C	-8	5	-4	-1	-1
COc1ccccc1N1CCN(CC(O)COCc2cccs2)CC1 (configuration not stated)	-37*	7	-4	1	0
Cc1cc2c(s1)c1cnn(Cc3c(F)ccc(Cl)c3F)c(=O)c1n2C	6	8	4	-1	0
COc1cc(OC)cc(C(=O)NC(=S)Nc2ccc(N3CCCC3)cc2)c1	-35*	0	2	-5	0
COc1cccc(-c2cc(C(F)(F)F)c3c(N)c(C#N)sc3n2)c1	-9	34*	17	17	5
CCOc1ccccc1CNC(=O)C1CCN(C(=O)N2CC(CC)Oc3ccc(C)cc32)CC1 (configuration not stated)	0	0	4	1	0
O=C(Nc1c2c(nn1-c1ccc(Cl)cc1)CS(=O)(=O)C2)c1ccc(Br)cc1	-32*	12	2	-2	1
CCOC(=O)c1ccccc1-n1c(C)cc(C2N=C(N)Nc3nc4ccccc4n32)c1C (configuration not stated)	-36*	2	1	-6	0
CCn1c(=O)cc(SCC(=O)NCCN2CCN(Cc3ccccc3)CC2)c2ccccc21	-33*	0	-3	-2	0

Source: PubChem (National Center for Advancing Translational Sciences (NCATS))
